Assay results as given in PubChem BioAssay AID1159580 (chemical genetic matrix, 2015).
Hit rate of the full screen: of about 5,500 compounds, about 2,000 (36%) were called active. Roughly 18% stayed inconclusive and do not appear here. Rule as the data show it: active = normalized growth mostly below about 0.91 (no sharp cut-off); inconclusive = no clear call, values can overlap the other calls; inactive = mostly above about 0.92. This is one part of the list.

Experiment: chemical genetic growth profiling, strain panel (AID 1159580);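 also: tested at 20 µM; growth read once vehicle control cultures reached saturation at 30 °C; 1 = growth at the plate median or of vehicle wells; lower values mean less growth of the strain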
Details: growth OD
[1] = S. cerevisiae deletion strains, locus YAL040C, strain CLN3, hits give low values
[2] = S. cerevisiae deletion strains, locus YCL061C, strain MRC1 (second series), hits give low values
[3] = S. cerevisiae deletion strains, locus YDR363W, strain ESC2, hits give low values
[4] = S. cerevisiae deletion strains, locus YER002W, strain NOP16, hits give low values
[5] = S. cerevisiae deletion strains, locus YJR075W, strain HOC1, hits give low values
[6] = S. cerevisiae deletion strains, locus YMR263W, strain SAP30, hits give low values
[7] = S. cerevisiae deletion strains, locus YMR307W, strain GAS1, hits give low values
[8] = S. cerevisiae deletion strains, locus YNL175C, strain NOP13, hits give low values
[9] = S. cerevisiae deletion strains, locus YNL197C, strain WHI3, hits give low values
[10] = S. cerevisiae deletion strains, locus YNL224C, strain SQS1, hits give low values
[11] = S. cerevisiae deletion strains, locus YNL322C, strain KRE1, hits give low values
[12] = S. cerevisiae deletion strains, locus YOR083W, strain WHI5 (second series), hits give low values
[13] = S. cerevisiae deletion strains, locus YPL055C, strain LGE1, hits give low values
[14] = S. cerevisiae deletion strains, locus YPL241C, strain CIN2, hits give low values
[15] = S. cerevisiae deletion strains, locus YAL013W, strain DEP1, hits give low values
[16] = S. cerevisiae deletion strains, locus YGR078C, strain PAC10, hits give low values
[17] = S. cerevisiae deletion strains, locus YNL153C, strain GIM3, hits give low values
[18] = S. cerevisiae deletion strains, locus YAR019C, strain CDC15, hits give low values
[19] = S. cerevisiae deletion strains, locus YBL105C, strain PKC1, hits give low values
[20] = S. cerevisiae deletion strains, locus YBR135W, strain CKS1, hits give low values
[21] = S. cerevisiae deletion strains, locus YBR136W, strain MEC1, hits give low values
[22] = S. cerevisiae deletion strains, locus YBR160W, strain CDC28, hits give low values
[23] = S. cerevisiae deletion strains, locus YDL017W, strain CDC7, hits give low values
[24] = S. cerevisiae deletion strains, locus YDL028C, strain MPS1, hits give low values
[25] = S. cerevisiae deletion strains, locus YDL101C, strain DUN1, hits give low values
[26] = S. cerevisiae deletion strains, locus YDL108W, strain KIN28, hits give low values
[27] = S. cerevisiae deletion strains, locus YDL132W, strain cdc53, hits give low values
[28] = S. cerevisiae deletion strains, locus YDL214C, strain PRR2, hits give low values
[29] = S. cerevisiae deletion strains, locus YDR052C, strain DBF4, hits give low values
[30] = S. cerevisiae deletion strains, locus YDR054C, strain cdc34, hits give low values
[31] = S. cerevisiae deletion strains, locus YDR226W, strain ADK1, hits give low values
[32] = S. cerevisiae deletion strains, locus YDR477W, strain SNF1, hits give low values
[33] = S. cerevisiae deletion strains, locus YER123W, strain YCK3, hits give low values
[34] = S. cerevisiae deletion strains, locus YER133W, strain GLC7, hits give low values
[35] = S. cerevisiae deletion strains, locus YFL009W, strain cdc4, hits give low values
[36] = S. cerevisiae deletion strains, locus YFL029C, strain CAK1, hits give low values
[37] = S. cerevisiae deletion strains, locus YFR003C, strain YPI1, hits give low values
[38] = S. cerevisiae deletion strains, locus YFR019W, strain FAB1, hits give low values
[39] = S. cerevisiae deletion strains, locus YFR028C, strain CDC14, hits give low values
[40] = S. cerevisiae deletion strains, locus YGR040W, strain KSS1, hits give low values
[41] = S. cerevisiae deletion strains, locus YGR052W, strain FMP48, hits give low values
[42] = S. cerevisiae deletion strains, locus YGR092W, strain DBF2, hits give low values
[43] = S. cerevisiae deletion strains, locus YHR030C, strain SLT2, hits give low values
[44] = S. cerevisiae deletion strains, locus YHR079C, strain IRE1, hits give low values
[45] = S. cerevisiae deletion strains, locus YHR082C, strain KSP1, hits give low values
[46] = S. cerevisiae deletion strains, locus YHR205W, strain SCH9, hits give low values
[47] = S. cerevisiae deletion strains, locus YIL147C, strain SLN1, hits give low values
[48] = S. cerevisiae deletion strains, locus YJL095W, strain BCK1, hits give low values
[49] = S. cerevisiae deletion strains, locus YJL128C, strain PBS2, hits give low values
[50] = S. cerevisiae deletion strains, locus YJL157C, strain FAR1, hits give low values
[51] = S. cerevisiae deletion strains, locus YJR016C, strain ILV3, hits give low values
[52] = S. cerevisiae deletion strains, locus YJR066W, strain TOR1 (second series), hits give low values
[53] = S. cerevisiae deletion strains, locus YJR066W, strain TOR1, hits give low values
[54] = S. cerevisiae deletion strains, locus YKL048C, strain ELM1, hits give low values
[55] = S. cerevisiae deletion strains, locus YKL067W, strain YNK1, hits give low values
[56] = S. cerevisiae deletion strains, locus YKL101W, strain HSL1, hits give low values
[57] = S. cerevisiae deletion strains, locus YKL193C, strain SDS22, hits give low values
[58] = S. cerevisiae deletion strains, locus YKL203C, strain TOR2, hits give low values
[59] = S. cerevisiae deletion strains, locus YLR113W, strain HOG1, hits give low values
[60] = S. cerevisiae deletion strains, locus YLR133W, strain CKI1, hits give low values
[61] = S. cerevisiae deletion strains, locus YLR403W, strain SFP1, hits give low values
[62] = S. cerevisiae deletion strains, locus YML070W, strain DAK1, hits give low values
[63] = S. cerevisiae deletion strains, locus YMR001C, strain CDC5, hits give low values
[64] = S. cerevisiae deletion strains, locus YMR205C, strain PFK2 (second series), hits give low values
[65] = S. cerevisiae deletion strains, locus YMR277W, strain FCP1, hits give low values
[66] = S. cerevisiae deletion strains, locus YNL006W, strain LST8, hits give low values
[67] = S. cerevisiae deletion strains, locus YNL020C, strain ARK1, hits give low values
[68] = S. cerevisiae deletion strains, locus YNL161W, strain CBK1, hits give low values
[69] = S. cerevisiae deletion strains, locus YNL183C, strain NPR1, hits give low values
[70] = S. cerevisiae deletion strains, locus YNL207W, strain RIO2, hits give low values
[71] = S. cerevisiae deletion strains, locus YNL222W, strain SSU72, hits give low values
[72] = S. cerevisiae deletion strains, locus YNL307C, strain MCK1 (second series), hits give low values
[73] = S. cerevisiae deletion strains, locus YOL078W, strain AVO1, hits give low values
[74] = S. cerevisiae deletion strains, locus YOL136C, strain PFK27, hits give low values
[75] = S. cerevisiae deletion strains, locus YOR061W, strain CKA2, hits give low values
[76] = S. cerevisiae deletion strains, locus YOR119C, strain RIO1, hits give low values
[77] = S. cerevisiae deletion strains, locus YOR231W, strain MKK1, hits give low values
[78] = S. cerevisiae deletion strains, locus YOR329C, strain SCD5, hits give low values
[79] = S. cerevisiae deletion strains, locus YPL031C, strain PHO85, hits give low values
[80] = S. cerevisiae deletion strains, locus YPL153C, strain RAD53, hits give low values
[81] = S. cerevisiae deletion strains, locus YPL204W, strain HRR25, hits give low values
[82] = S. cerevisiae deletion strains, locus YPL209C, strain IPL1, hits give low values
[83] = S. cerevisiae deletion strains, locus YPL256C, strain CLN2, hits give low values
[84] = S. cerevisiae deletion strains, locus YPR025C, strain CCL1, hits give low values
[85] = S. cerevisiae deletion strains, locus YPR106W, strain ISR1, hits give low values
[86] = S. cerevisiae deletion strains, locus YPR111W, strain DBF20, hits give low values
[87] = S. cerevisiae deletion strains, strain NNK1, hits give low values
[88] = S. cerevisiae deletion strains, strain TSCII, hits give low values

Measured: normalized growth

COc1ccc2c(c1)[C@@]13CCCC[C@H]1[C@@H](C2)NCC3
inactive: [1] 0.998 | [2] 0.997 | [3] 0.951 | [4] 1.02 | [5] 0.988 | [6] 0.992 | [7] 0.973 | [8] 0.996 | [9] 1.03 | [10] 1.01 | [11] 0.991 | [12] 1 | [13] 0.983 | [14] 1

OCC1NCC(O)C(O)C1O (stereo not drawn)
inactive: [15] 1.02 | [1] 1.02 | [2] 1.01 | [3] 1.04 | [4] 1.01 | [16] 1 | [6] 1.01 | [7] 1.01 | S. cerevisiae deletion strains, locus YNL128W, strain TEP1, hits give low values 1.02 | [17] 1.02 | [8] 1.02 | [9] 1.01 | [10] 0.998 | [12] 1

O=C1CSC(c2cccnc2)N1c1ccc(Cl)cc1Cl (stereo not drawn)
inactive: [18] 0.986 | [19] 0.996 | [20] 0.994 | [21] 0.99 | [22] 0.994 | [23] 0.992 | [24] 0.992 | [25] 1 | [26] 0.985 | [27] 0.993 | [28] 0.931 | [29] 0.997 | [30] 0.987 | [31] 0.989 | [32] 0.919 | [33] 0.823 | [34] 0.897 | [35] 1 | [36] 0.98 | [37] 0.99 | [38] 0.796 | [39] 0.993 | [40] 0.93 | [41] 0.902 | [42] 0.972 | [43] 0.958 | [44] 0.964 | [45] 0.932 | [46] 0.98 | [47] 0.998 | [48] 0.906 | [49] 0.993 | [50] 0.948 | [51] 0.993 | [52] 0.893 | [53] 0.837 | [54] 1.01 | [55] 0.944 | [56] 0.993 | [57] 0.989 | [58] 0.945 | [59] 0.913 | [60] 0.962 | [61] 0.937 | [62] 0.939 | [63] 0.991 | [64] 0.968 | [65] 0.992 | [66] 0.986 | [67] 0.974 | [68] 0.985 | [69] 0.912 | [70] 0.998 | [71] 0.99 | [72] 0.952 | [73] 0.994 | [74] 0.919 | [75] 0.939 | [76] 0.919 | [77] 0.937 | [78] 0.99 | [79] 0.928 | [80] 0.933 | [81] 0.92 | [82] 0.989 | [83] 0.88 | [84] 0.984 | [85] 1.01 | [86] 1 | [87] 0.998 | [88] 0.989

Cc1c(-c2ccnc(N)n2)nnn1-c1ccc(Cl)cc1Cl
inactive: [15] 1 | S. cerevisiae deletion strains, locus YBR229C, strain ROT2, hits give low values 0.974 | [25] 0.981 | S. cerevisiae deletion strains, locus YDR150W, strain NUM1, hits give low values 1.03 | S. cerevisiae deletion strains, locus YEL061C, strain CIN8, hits give low values 0.959 | [16] 0.985 | [43] 0.732 | S. cerevisiae deletion strains, locus YHR087W, strain rtc3, hits give low values 0.959 | S. cerevisiae deletion strains, locus YJL187C, strain SWE1, hits give low values 1.01 | S. cerevisiae deletion strains, locus YJR043C, strain POL32, hits give low values 1.01 | [5] 0.967 | S. cerevisiae deletion strains, locus YKL190W, strain CNB1, hits give low values 1.01 | S. cerevisiae deletion strains, locus YLR039C, strain RIC1, hits give low values 0.936 | S. cerevisiae deletion strains, locus YLR058C, strain SHM2 (second series), hits give low values 0.989 | S. cerevisiae deletion strains, locus YLR085C, strain ARP6, hits give low values 0.885 | S. cerevisiae deletion strains, locus YLR262C, strain YPT6, hits give low values 0.932 | S. cerevisiae deletion strains, locus YML094W, strain GIM5, hits give low values 0.988 | S. cerevisiae deletion strains, locus YMR219W, strain ESC1, hits give low values 1 | [6] 0.98 | [17] 0.991 | S. cerevisiae deletion strains, locus YNL298W, strain CLA4 (second series), hits give low values 0.973 | [11] 1.01 | S. cerevisiae deletion strains, locus YNR030W, strain Alg12, hits give low values 0.975 | S. cerevisiae deletion strains, locus YOL006C, strain TOP1, hits give low values 0.921 | [13] 1.08 | [14] 0.957 | S. cerevisiae deletion strains, locus YPR135W, strain CTF4, hits give low values 0.687 | S. cerevisiae strains, strain wild type, hits give low values 0.992

O=c1c(Cl)c(-n2cccn2)cnn1-c1ccc(Cl)cc1Cl
inactive: [18] 0.93 | [19] 0.948 | [20] 0.943 | [21] 0.949 | [22] 0.96 | [23] 0.95 | [24] 0.954 | [25] 0.985 | [26] 0.962 | [27] 0.95 | [28] 0.906 | [29] 0.93 | [30] 0.913 | [31] 0.974 | [32] 0.893 | [33] 0.722 | [34] 0.909 | [35] 0.955 | [36] 0.916 | [37] 0.953 | [38] 0.956 | [39] 0.965 | [40] 0.883 | [41] 0.902 | [42] 0.539 | [44] 0.768 | [45] 0.988 | [46] 1.02 | [47] 0.955 | [48] 0.823 | [49] 0.94 | [50] 0.864 | [51] 0.932 | [52] 0.726 | [53] 0.901 | [54] 0.979 | [55] 0.903 | [56] 0.951 | [57] 0.936 | [58] 0.909 | [60] 0.943 | [61] 0.92 | [62] 0.917 | [63] 0.917 | [64] 0.926 | [65] 0.941 | [66] 0.934 | [67] 0.914 | [68] 0.931 | [69] 0.857 | [70] 0.968 | [71] 0.949 | [72] 0.901 | [73] 0.928 | [74] 0.951 | [75] 0.93 | [76] 0.947 | [77] 0.842 | [78] 0.943 | [79] 0.862 | [80] 0.84 | [81] 0.903 | [82] 0.954 | [84] 0.947 | [85] 0.986 | [86] 0.981 | [87] 0.97 | [88] 0.908
active: [43] 0.71 | [59] 0.691 | [83] 0.831
